Screening results: PubChem BioAssay, several laboratories
The list is not random: actives were taken first. Their share in the collection is about 4.3%.
HSF1 inh: HSF1 inhibition; NIH3T3-HGL HSE-luciferase, MG132-induced, luminescence 8 h; stronger effect = lower value; activity change, negative = inhibition, % at 7.5 µM (by protocol); hit rate 0.77% among 300,000; AID 2098;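 active = more than half of replicate wells show activity change below -50%, luminescence cut by over half; inconclusive = some wells, but at most half, below -50%; inactive = no replicate well below -50%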;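 also: luciferase reports HSF-1 transcriptional activity via heat shock element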
HSF1 activator: increases HSF-1 driven luciferase reporter signal. NIH3T3-HGL HSF-1 luciferase reporter, MG132, 8 h; 100% = twice DMSO control signal. activation, % at 9 µM. hit rate 1.7% among 300,000. AID 504408;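 active = mean replicate activation of at least 50% with a set share of replicates each reaching 50%; inconclusive = only one of those two conditions met; inactive = mean below 50% and too few replicates reaching it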
SMARCA2 act: activators of SMARCA2 function; MG213 cells, MMTV-luciferase reporter, dexamethasone, overnight; activation, % at 9.1 µM; hit rate 1% among 370,000; in the data active = activation above about 7.8%
Wnt act: Wnt/beta-catenin pathway activation; Wnt/beta-catenin reporter cell assay, activator, plate reader; activation, % at 9.35 µM; hit rate 1.2% among 300,000; AID 743398; in the data active = activation above about 30%, passing the limit was not always enough; inconclusive = no clear call, values can overlap the other calls
MITF TRPM1 HTS: increases MITF-driven TRPM1 promoter luciferase signal. SK-MEL-5 TRPM1-promoter luciferase, 24 h; % of positive control, neutral wells = 0. activation, % at 12.5 µM. hit rate 0.75% among 300,000;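 active = mean activation of at least 80% with every replicate also reaching 80%; inconclusive = mean reaches 80% but some replicate falls short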
esBAF inh: inhibitors of esBAF chromatin remodeling in mouse ES cells; AID 602393; reporter increase, % at 12.5 µM; hit rate 2% among 350,000; Bmi1-luciferase knock-in reporter, 24 h; 100% = twice the neutral-well signal; in the data active = activation above about 40%; inconclusive = no clear call, values can overlap the other calls;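 also: a rise in the Bmi1 reporter signal indicates esBAF inhibition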
Hits are given with their value; – = inactive; ? = inconclusive; · = not tested or not shown.

SMILES	HSF1 inh	HSF1 activator	SMARCA2 act	Wnt act	MITF TRPM1 HTS	esBAF inh
COc1cc(-c2ccc3c(=O)c4ccccc4n(C)c3c2)cc(OC)c1OC	–	–	–	–	–	–
O=C(O)C[C@@H]1CC[C@@H](NC(=O)Nc2cc(F)ccc2F)[C@H](CO)O1	·	·	·	·	·	–
O=C(CCNC(=O)c1ccc(Cl)cc1)Nc1ncccc1O	-87	–	–	–	–	–
O=C(C[C@H]1CC[C@@H]2[C@H](COC[C@H](O)CN2C(=O)c2ccccc2F)O1)NCc1ccc(-c2ccccc2)cc1	·	·	·	·	·	–
COc1ccc(NC(=O)C2CC(=O)N/C(=N/N=C/c3ccco3)S2)cc1 (centres undefined)	–	–	–	–	·	·
CCOc1ccc(Nc2cc(C)c3ccccc3n2)cc1	–	–	–	–	?	46.4
CCn1c(=O)cc(SCC(=O)Nc2ccc(Cl)cc2)c2ccccc21	–	97	–	–	–	–
O=C(C[C@H]1C[C@H]2c3cc(NC(=O)C4CCOCC4)ccc3O[C@H]2[C@@H](CO)O1)NCc1cccnc1	·	·	·	·	·	–
C[C@@H]1CN([C@@H](C)CO)C(=O)c2cc(NS(=O)(=O)c3cccs3)ccc2O[C@H]1CN(C)Cc1ccc2c(c1)OCO2	·	·	·	·	·	–
O=C(Nc1ccccn1)c1ccccc1	·	·	–	–	82	–
Cc1ccc(NC(=O)c2nc[nH]c2C(=O)NCc2ccccc2)cc1	·	·	–	–	–	–
CCSc1nnc2c(n1)OC(C)(C)Nc1ccccc1-2	–	–	–	–	–	48.3
CN1C(=O)c2cc(NC(=O)Nc3ccc(F)cc3)ccc2OC[C@H]2O[C@@H](CC(=O)NC3CCC3)CC[C@H]21	·	·	·	·	·	–
COc1cc(=O)[nH]c(SC(C)C(=O)Nc2nc3c(s2)CCCC3)n1 (centres undefined)	–	–	–	–	·	–
CC(C)NC(=O)N(C)C[C@H]1Oc2c(NS(=O)(=O)c3ccc(F)cc3)cccc2C(=O)N([C@H](C)CO)C[C@H]1C	·	·	·	·	·	–
CC1(C)CC(=O)c2cnc(N3CCc4ccccc4C3)nc2C1	–	55	–	–	–	69
c1ccc(OCCCn2nnc(-c3cccnc3)n2)cc1	–	–	–	–	–	–
CC(=O)N(C)C[C@@H]1Oc2ncc(C#Cc3ccccc3F)cc2C(=O)N([C@H](C)CO)C[C@@H]1C	·	·	·	·	·	–
NS(=O)(=O)c1ccc(CNC(=O)c2ccc(S(=O)(=O)C(F)F)cc2)cc1	–	–	–	36	–	–
CNc1cccc(-c2cccc(O)c2)n1	·	·	–	–	·	53
Cc1ccc(S(=O)(=O)N(C)C[C@H]2Oc3ccc(NS(=O)(=O)c4c(C)noc4C)cc3C(=O)N([C@@H](C)CO)C[C@H]2C)cc1	·	·	·	·	·	–
O=C(/C=C/c1cccs1)NCc1cccs1	–	–	–	42.9	·	·
O=C(Nc1ccccc1O)c1cccc(S(=O)(=O)Nc2ccccc2O)c1	–	123.4	–	–	–	·
CN(C1=C(NC(=O)c2ccccc2)C(=O)c2ccccc2C1=O)C1CCS(=O)(=O)C1 (centres undefined)	–	66	–	·	–	·
CC(C)c1ccc(N=C2NN=C(c3cccs3)CS2)cc1	–	–	–	–	100	·
SMILES	HSF1 inh	HSF1 activator	SMARCA2 act	Wnt act	MITF TRPM1 HTS	esBAF inh
CC(=O)Nc1cccc(-n2nnc(SCC(=O)c3ccccc3)n2)c1	–	–	–	59.9	·	–
Cc1nn(-c2nc3ccccc3[nH]2)c(N)c1-c1ccccc1	–	71	–	55	–	·
Cc1c(CC(C)C)nc(N)c(C#N)c1-c1ccccc1	–	–	–	·	–	87
Cc1nn(-c2ccccc2)c(C)c1/C=N/NC(=O)CSc1nnc(SCc2ccc(Cl)cc2)s1	–	68	–	–	–	·
Nc1cccc(Nc2ncnc3ccccc23)c1	–	–	–	–	–	–
O=C1C2CC=CCC2C(=O)N1c1ccc(NCCc2ccccc2)c([N+](=O)[O-])c1 (centres undefined)	–	70	–	·	–	·
CCOC(=O)C(CC)(CC)C(=O)/C=C/c1ccc(Br)cc1	–	–	–	·	–	–
O=C(Nc1ccccc1F)N1[C@@H](CO)[C@@H]2c3ccccc3NC[C@@H]21	·	·	·	·	·	–
COc1ccc(C=C2c3ccccc3C(=O)c3ccccc32)c(OC)c1	–	–	–	–	·	·
CN1CCN(C(c2ccc(Cl)cc2)c2cc(Cl)c3cccnc3c2O)CC1 (centres undefined)	–	79	–	–	–	–
CCOC(=O)c1c(C)[nH]c(N=Nc2ccccc2Cl)c1C	–	–	–	46	–	64
